Source: PubChem BioAssay AID2546 (National Center for Advancing Translational Sciences (NCATS), 2010)
Out of some 310,000 compounds screened, about 11,000 (3.5%) were called active. Entries that show only a call come without a potency. Roughly 8% stayed inconclusive and do not appear here. For the sample, actives were picked, then their nearest neighbours and some compounds at random. Values without a mark were called inactive. Calls come from the whole dose curve; as a rule, active = well fitted inhibition curve with a large enough effect; inconclusive = small, poorly fitted or top-dose-only effect, or effect the other way; inactive = flat fitted curve, though single readings scatter.
Potency is the fitted concentration of half-maximal effect.

Experiment: VP16 counterscreen qHTS for inhibitors of ROR gamma transcriptional activity;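 note: Gal4-VP16 expression switched on by copper sulfate through the metallothionein promoter; nearly all actives have a fitted effect of over 50% in size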
Conditions: Drosophila S2 Gal4-VP16 UAS-luciferase, luminescence, 20 h; series mostly up to 53.6 µM
In the case of Nc1nonc1-n1nnc(C(=O)N/N=C/C2CCCCC2)c1-c1ccccc1, the Potency was “inactive”. In the case of Cc1occc1C(=O)NC1CCCN(Cc2ccc(CC(C)C)cc2)C1 (stereo not given), the Potency was “inactive”. For COc1ccc(CCn2ccc(O)c(Cc3ccc(Cl)cc3Cl)c2=O)cc1OC, the activity, negative = inhibition was 7.07% [at 10 µM]. With Cc1onc(C(=O)Nc2ccc3c(c2)OCO3)c1[N+](=O)[O-] the Potency was “inactive”. With Cc1nn(Cc2ccccc2)c(Cl)c1C(=O)OC1CCOC1=O (stereo not given) the Potency was “inactive”. With C[C@H](C(=O)CC(=O)OC(C)(C)C)[C@H](O)c1ccc(C(F)(F)F)cc1 the Potency was “inactive”. For COc1ccccc1-c1nc(N2CCN(C)CC2)c2ccccc2n1, the Potency was “inactive”. With O=C(N/N=C/c1ccccc1O)C1CCCC1 the Potency was 0.562 µM (active). For C=CCOc1c(Br)cc(/C=N\n2nnnc2N)cc1OC, the Potency was “inactive”. With O=C(OCC(=O)N1CCN(C(=O)c2ccco2)CC1)c1cccc(O)c1 the Potency was “inactive”. For CCOc1ccc(NC(=O)[C@H](C)NC(=O)C2CC(=O)N(c3ccc(OC)cc3)C2)cc1 (stereo not given in full), the Potency was “inactive”. For Cc1ccc(/C=N/NC(=O)CSc2ccccn2)o1, the Potency was “inactive”. For O=C(NCc1ccccn1)Nc1ccc(F)cc1, the Potency was “inactive”. For O=C(N/N=C/c1ccc2c(c1)OCO2)c1ccc(Cn2cc([N+](=O)[O-])cn2)o1, the Potency was “inactive”. In the case of CC(C)(C)NS(=O)(=O)c1ccc(NC(=O)C2CCCO2)cc1 (stereo not given), the Potency was “inactive”. In the case of CCCCN1C(=O)/C(=C2/Sc3ccc(Cl)cc3N2CC)SC1=S, the Potency was “inactive”. With Cc1cc(C(=O)N/N=C/c2cc([N+](=O)[O-])cc(C)c2O)n[nH]1 the Potency was 14.1 µM (active). For O=C(O)c1ccc(/C=N/Nc2nc(N3CCCCC3)nc(N3CCCCC3)n2)cc1, the Potency was “inactive”. With COc1ccc(/C=C2\SC(=S)N(CCC(=O)Nc3cccc(C(=O)O)c3)C2=O)cc1OC the Potency was “inactive”. For COc1ccc(NC(=O)CN2C(=O)COc3ccc(S(=O)(=O)N4CCOCC4)cc32)c(OC)c1, the Potency was “inactive”. For Cc1ccc(-c2cc(C(=O)N/N=C/C=C/c3ccccc3)n[nH]2)o1, the Potency was 20 µM (active). For COc1ccc(CCNc2nc(-c3cccc(NC(C)=O)c3)cs2)cc1OC, the Potency was “inactive”. In the case of CCNc1ncc2ncc(=O)n(CCc3ccccc3)c2n1, the Potency was “inactive”. In the case of COc1ccc(NC(=O)CS(=O)(=O)c2ccccc2)cc1, the Potency was “inactive”. In the case of Cc1ccc(CNC(=O)Cc2cn(C)c3ccccc23)cc1, the Potency was “inactive”. With CC(C)(COC(=O)Nc1ccccc1)COC(=O)Nc1ccccc1 the Potency was “inactive”. For Cc1cc2cc(CNC(=O)c3ccc(S(=O)(=O)N4CCOCC4)cc3)ccc2[nH]1, the Potency was “inactive”. With COc1cccc(CN2CCN(Cc3ccc4cccc(F)c4n3)CC2CCO)c1 (stereo not given) the Potency was “inactive”. For CCn1ccnc1CNC(=O)CC1C(=O)NCCN1CCCc1ccccc1 (stereo not given), the Potency was “inactive”. For Cc1cc(C)cc(NC(=O)C2CCCN2S(=O)(=O)c2cccc3cccnc23)c1 (stereo not given), the Potency was “inactive”. In the case of Cc1ccn2c(=O)c(C(=O)NCCC3=CCCCC3)c(O)nc2c1, the Potency was “inactive”. In the case of Cc1noc(C)c1/C=N/Nc1ccc2ccccc2n1, the Potency was “inactive”. With COc1ccc(CC(=O)N/N=C/c2cc([N+](=O)[O-])cc(Br)c2O)cc1 the Potency was 3.16 µM (active). For Cc1cc(C)c(NC(=O)CSc2nc3ccncc3[nH]2)c(C)c1, the Potency was “inactive”. For COCCN1C(=O)C(=O)/C(=C(/O)c2ccc(S(=O)(=O)N3CCOCC3)cc2)C1c1ccc(OC)c(OC)c1 (stereo not given), the Potency was “inactive”. For Cn1nccc1C(=O)N1CCCC(C(=O)c2ccc(Oc3ccccc3)cc2)C1 (stereo not given), the Potency was “inactive”. In the case of CCOC(=O)c1ccc(NC2Nc3cc(C)nn3S2)cc1 (stereo not given), the Potency was “inactive”. With CCc1nnc(NC(=O)C2CCCN2S(=O)(=O)c2ccccc2)s1 (stereo not given) the Potency was “inactive”. For Cc1ccc(Nc2nc(-c3ccc(O)cc3O)cs2)nc1, the Potency was 11.2 µM (active). In the case of CCOc1ccc2nc(NC(=O)CSc3nc4c(c(=O)n(C)c(=O)n4C)n3CC)sc2c1, the Potency was “inactive”. In the case of CCOc1ccccc1-c1cc(C(=O)N/N=C(\C)c2cccnc2)c2ccccc2n1, the Potency was “inactive”. For Nc1nonc1-n1nnc(C(=O)N/N=C/c2c[nH]c3ccccc23)c1-c1ccccc1, the Potency was “inactive”. For CC(=O)Nc1cccc(/C(C)=N/NC(=O)c2ccccc2Cl)c1, the Potency was “inactive”. For O=C(OCc1ccc(Br)cc1)c1cccc(-c2nnc(-c3ccccc3)o2)c1, the Potency was “inactive”. For COc1ccc(-n2c(=S)[nH]c3sc4c(c3c2=O)CCc2ccccc2-4)cc1, the Potency was 0.251 µM (active). With CCC1C/C(=C/c2cccs2)C(=O)/C(=C/c2cccs2)C1 (stereo not given) the Potency was “inactive”. For Cc1c2cnn(CC(=O)NCc3ccccn3)c(=O)c2c(C)n1Cc1ccc(Cl)cc1, the Potency was “inactive”. In the case of O=C(Nc1ccnc(-c2ccncc2)n1)c1cccs1, the Potency was “inactive”. For CCCCCCn1cc(C(=O)O)c(=O)c2cc(F)c(N3CCCCC3)cc21, the Potency was “inactive”. With CC1CCN(S(=O)(=O)c2ccc3[nH]c(=O)ccc3c2)CC1 the Potency was “inactive”. In the case of COc1ccc(N(CC(=O)Nc2cc(OC)ccc2OC)S(=O)(=O)c2c(C)noc2C)cc1, the Potency was “inactive”. With COc1ccc(C=C(C#N)C#N)c(CSc2ccccn2)c1 the Potency was 15.8 µM (active). In the case of COc1ccc(CNS(=O)(=O)c2ccc(-c3cnc(C4CC4)o3)cc2)cc1, the Potency was “inactive”. For Cc1ccc(SCc2c(C(=O)N/N=C/C3CC=CCC3)nnn2-c2nonc2N)cc1 (stereo not given), the Potency was “inactive”. In the case of COc1cc([C@H](Cc2ccccc2)NC(C)=O)oc(=O)c1, the Potency was 11.2 µM (active). With CCCCC1S/C(=N/N=C/c2cccs2)NC1=O (stereo not given) the Potency was 0.316 µM (active). With CN(C)c1ccc(/C=C/C(=O)c2ccc(C(C)(C)C)cc2)cc1[N+](=O)[O-] the Potency was “inactive”. In the case of CC(C)NC(=S)NN=C1CCCCCCCCCCC1, the Potency was 5.01 µM (active). In the case of Cc1ccsc1C(=O)OCC(=O)c1cc(C)n(CC2CCCO2)c1C (stereo not given), the Potency was 7.08 µM (active). For COc1ccc(NC(=O)CCCC2CCCCC2)c(OC)c1, the Potency was “inactive”. In the case of CC(C)n1c(=S)[nH]c2cc(C(F)(F)F)ccc21, the Potency was 10 µM (active). For O=C(COc1ccc(Br)cc1F)NC1CCN(Cc2ccccc2)CC1, the Potency was “inactive”. With O=C(c1cc(C(F)(F)F)cc(C(F)(F)F)c1)N1CCC2(CCCN(c3ccccn3)C2)CC1 the Potency was 12.6 µM (active). For CC(=N\NC(=O)c1cc(Br)ccc1O)/C(=N/O)C(=O)Nc1ccccc1, the Potency was 11.2 µM (active). With O=C(Cc1ccccc1)Nc1ccc(C(=O)Nc2ccccc2C(=O)O)cc1 the Potency was “inactive”. In the case of Cc1cc(Cl)ccc1NC(=S)NCCCN1CCCC1=O, the Potency was “inactive”. With CCN(CC(=O)Nc1cccc(S(N)(=O)=O)c1)Cc1nc2ccccc2c(=O)[nH]1 the Potency was 7.94 µM (active). In the case of COc1ccc(C(=O)NC2CC2)cc1OC1CCN(C/C=C/c2ccccc2)CC1, the Potency was “inactive”. In the case of O=C(NNS(=O)(=O)c1ccc(F)cc1)c1ccc([N+](=O)[O-])cc1Cl, the Potency was “inactive”. In the case of CN(c1ccccc1)S(=O)(=O)c1ccc(Cl)c(C(=O)NCCc2c[nH]c3ccccc23)c1, the Potency was “inactive”. In the case of COc1ccc(OCC(=O)NNC(=O)c2ccc(-c3ccccc3)cc2)cc1, the Potency was “inactive”. For C=CCc1ccccc1OCC(=O)N/N=C/c1ccccc1OCC, the Potency was “inactive”. In the case of COC(=O)CSc1nccc(-c2cccs2)n1, the Potency was “inactive”. In the case of CCC(=O)/C(=C(/O)c1ccccc1)c1nc2ccccc2[nH]1, the Potency was “inactive”. For COc1ccc(-c2c(C)cc3oc(=O)cc(-c4ccccc4)c3c2C)cc1OC, the Potency was “inactive”. With CN(Cc1ccccc1)C(=O)C1CCCN(c2ncnc3c2nc2n3CCCCC2)C1 (stereo not given) the Potency was “inactive”. With CC(C)CC(=O)Nc1ccc(Cc2ccncc2)cc1 the Potency was “inactive”. For Cc1cccc(C(=O)NNC(=O)c2cccc([N+](=O)[O-])c2)c1, the Potency was “inactive”. In the case of CCCCc1cc(=O)oc2c(C)c(OCC(=O)N3CCC(C(N)=O)CC3)ccc12, the Potency was “inactive”. With Cc1c(C(=O)NC2CCCCC2)oc2ccccc12 the Potency was “inactive”. In the case of Cc1ccc(C(=O)Nc2nnc(C3=COCCO3)o2)cc1C, the Potency was 0.282 µM (active). In the case of CC(=O)Nc1ccc(NC(=O)[C@@H](NC(=O)c2cccc(C)c2)C(C)C)cc1, the Potency was “inactive”. With COc1ccc(CNC(=O)CN(Cc2ccccc2Cl)C(=O)c2csnn2)cc1 the Potency was “inactive”. In the case of CCc1ccc(S(=O)(=O)Nc2cc3c(cc2N2CCCCC2)n(C)c(=O)c(=O)n3C)cc1, the Potency was “inactive”. For Cc1ccc(-c2cnc(NC(=O)CCC(=O)N(C)Cc3ccccc3)n2C)cc1, the Potency was 4.47 µM (active). With O=S(=O)(c1ccc(Br)cc1)c1nc(-c2ccccc2)oc1N1CCOCC1 the Potency was “inactive”. With O=C(Nc1ccc(S(=O)(=O)N2CCCCCC2)cc1)c1c(F)cccc1F the Potency was “inactive”. In the case of COc1cc2ccccc2cc1C(=O)N(CCN(C)C)c1nc2c(F)cccc2s1, the Potency was “inactive”. In the case of Cc1ccc(NC(=S)NC2CCCC2)cc1, the Potency was 11.2 µM (active). In the case of O=S1(=O)CCO[C@H]2Cc3ccccc3[C@H]2N1Cc1ccccc1, the Potency was “inactive”. For COc1cccc(N2CC(C(=O)Nc3c(C)cccc3C)CC2=O)c1 (stereo not given), the Potency was “inactive”. In the case of Cc1ccccc1OCC(=O)Nc1nnc(S(=O)(=O)N2CCCC2)s1, the Potency was “inactive”. In the case of COCn1c(COc2ccccc2)nc2ccccc21, the Potency was “inactive”. In the case of C[C@]12CC[C@@H]3c4ccc(O)cc4C[C@@H](CCCCCCCCCS(=O)CCCC(F)(F)C(F)(F)F)C3[C@@H]1CC[C@@H]2O (stereo not given in full), the Potency was “inactive”. In the case of CCOc1ccccc1N1CCN(C(=S)Nc2ccc(S(N)(=O)=O)cc2)CC1, the Potency was “inactive”. For CC(NC(=S)Nc1ccc(S(N)(=O)=O)cc1)c1ccc2c(c1)OCO2 (stereo not given), the Potency was “inactive”. With CCc1nnc(NS(=O)(=O)c2ccc(N=Cc3c(C)[nH]n(-c4ccc(C)cc4)c3=O)cc2)s1 the Potency was “inactive”. For COC(=O)/C=C\C(=O)Nc1cccc([N+](=O)[O-])c1, the Potency was 1.26 µM (active). With O=C(Cn1ncc2c3ccccc3n(Cc3ccccc3)c2c1=O)NCCCN1CCOCC1 the Potency was “inactive”. For Cc1ccc(/C=N/NC(=S)NC2CCCCC2)o1, the Potency was 2 µM (active). In the case of NS(=O)(=O)c1ccc(CCNC(=S)Nc2ccc(S(N)(=O)=O)cc2)cc1, the Potency was “inactive”. For CC(C)(C)SCCSC1=CC(=O)CC(c2ccccc2)C1 (stereo not given), the Potency was “inactive”. For CC1CCN(CCCn2c(SCC(=O)NC3CCCC3)nc3ccccc3c2=O)CC1, the Potency was “inactive”. In the case of CC(CC(=O)N1CCN(c2ccccc2)CC1)S(=O)(=O)c1ccc2c(c1)NC(=O)CS2 (stereo not given), the Potency was “inactive”. With O=C(O)CCC(=O)Nc1ccc(OCC2CCCO2)cc1 (stereo not given) the Potency was “inactive”.
